Each structure is given as a SMILES string. In all, about 1,100 compounds went through this assay and about 390 (35%) were called active. Not shown: some 30% with an inconclusive outcome. The list shows a part of the results. A number with no mark means an inactive call. Calls follow the shape of the dose curve; as a rule, active = well fitted inhibition curve with a large enough effect; inconclusive = small, poorly fitted or top-dose-only effect; inactive = flat fitted curve, though single readings scatter.
% is scaled to controls: 0 for no effect and ±100 for the full control effect; potency is read from the fitted curve at half-maximal effect.

This assay concerns the target Luciferin 4-monooxygenase (Photinus pyralis) (UniProt P08659). Briefly: qHTS of Nrf2 Activators: Hit Validation in Secondary FLuc Assay. Also: nearly all actives have a fitted effect of over 65% in size. To be noted: firefly luciferase inhibition counter-screen, luminescence; series mostly up to 57.5 µM; activity, negative = inhibition: at the top concentration. An outline of the steps: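 Purified firefly luciferase is tested for inhibition by compounds in the presence of its substrates, ATP and D-luciferin, each at Km. Inhibition marks likely false positives arising from reporter-enzyme stabilization.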
With `NC(=O)c1cc2c3ccccc3ccn2c1-c1ccccc1`, the Potency was 13.5 µM (active). For `COC(=O)c1sccc1NC(=O)c1ccccc1F`, the “activity, negative = inhibition” value is 2.44%.

On to `CCN(CC)c1ccc2c(c1)oc(=O)c1c(Cl)cc(=O)oc12`, for which the Potency was 6.01 µM (active). As for `Cc1ccc(-c2nc(NCc3ccco3)c3ccccc3n2)cc1`, the Potency was 10.7 µM (active). On the same count and under the same terms, then `Cc1cc(C)c2oc(-c3ccc(C)c(NC(=O)/C=C/c4ccco4)c3)nc2c1`, with 2.39 µM (active); and `CCOC(=O)c1ccccc1N/C=C/C(=O)c1ccccc1`, with 10.7 µM (active). Consider `O=[N+]([O-])c1ccc(/C=[N+](\[O-])[C@@H]2CCCC[C@@H]2/[N+]([O-])=C/c2ccc([N+](=O)[O-])o2)o1`, for which the “activity, negative = inhibition” value was -26%. Same read-out and setting: to `COC(=O)c1sccc1NC(=O)c1ccc(Br)s1` belongs -17.3%; to `S=c1[nH]nc(-c2ccco2)n1/N=C/c1ccccc1`, -27.4%; to `CC(C)(C)/C(O)=C/c1nc2cc(Cl)ccc2oc1=O`, 3.24%. Regarding `O=C(Nc1cc2nn(-c3ccccc3)nc2cc1Cl)c1ccco1`, the Potency was 0.849 µM (active).

As for `O=C(Nc1ccc(F)cc1)c1sccc1SCc1cccc(C(F)(F)F)c1`, the “activity, negative = inhibition” value is -4.78%. As for `Cc1c(C(=O)NCc2ccco2)oc2c(Cl)cccc12`, the “activity, negative = inhibition” value is -3.49%. `c1ccc(-c2nc3c4ccccc4ccn3c2Cc2ccsc2)cc1`: the Potency was 1.51 µM (active). For `O=[N+]([O-])c1cc(Cl)cc(/C=N/Nc2nc3ccccc3s2)c1O`, the Potency was 13.5 µM (active). Still for that read-out and setting: to `O=C1C(=Cc2cccc(Cl)c2)Cc2ccccc21` belongs 1.07 µM (active). On to `COc1cc(OC)c(NC(=O)c2ccco2)cc1Cl`, for which the “activity, negative = inhibition” value is -28.1%. The same measure, in the same setting: then `COc1ccc([N+](=O)[O-])cc1NC(=O)c1ccco1`, with -0.817%; and `Cc1cc(C)n(-c2nc3ccccc3c(=O)n2OCc2ccc(F)cc2)n1`, with -3.71%. The same measure, in the same setting: to `N#Cc1c(-c2ccccc2)cc(-c2ccccc2)[nH]c1=O` belongs 1.09%; to `Nc1ccccc1N1C(=O)c2cccc3cccc(c23)C1=O`, -18.6%. On to `O=C(CSc1ncnc2sc3c(c12)CCCC3)c1ccco1`, for which the Potency is 2.69 µM (active). As for `Cc1nnc2n1N=CC=C(c1ccccc1)S2`, the “activity, negative = inhibition” value was -5.49%. `CN1c2ccsc2/C(=N/Nc2ccccc2)CS1(=O)=O`: the Potency was 7.57 µM (active). As to `COc1cccc(C(=O)Oc2ccccc2/C=C\C(=O)c2cc3ccccc3o2)c1`, the Potency is 1.51 µM (active). In the case of `COc1ccc(-c2nnc3c4ccccc4c(C)nn23)cc1`, the Potency is 7.57 µM (active). The same measure, in the same setting: then `O=[N+]([O-])c1ccccc1C=CC=NN=Cc1ccccc1O`, with 0.953 µM (active). As for `O=c1c2ccccc2oc2ccc(-c3ccc4cc[nH]c4c3)cc12`, the Potency was 0.135 µM (active). As to `COc1ccccc1NC(=O)c1cc(Cl)nc2ccccc12`, the “activity, negative = inhibition” value was -5.47%. With `Cc1cc(C)c(C#N)c(OCC(=O)c2ccc(Br)cc2)n1`, the “activity, negative = inhibition” value was -2.59%. Consider `Cc1cc(O)cc2c1C(=O)/C(=C/c1ccco1)O2`, for which the Potency was 2.39 µM (active).

Take `O=[N+]([O-])c1ccccc1S(=O)c1ccccc1[N+](=O)[O-]`: the “activity, negative = inhibition” value is 5.65%. On to `O=[N+]([O-])c1ccccc1/C=N/Nc1nccnc1Cl`, for which the Potency was 13.5 µM (active). As to `N=c1n(CCN2CCOCC2)c2ccccc2n1CC(=O)c1cccc([N+](=O)[O-])c1`, the “activity, negative = inhibition” value is 4.81%. On to `c1ccc(CNc2nc(NCc3ccco3)nc(N3CCOCC3)n2)cc1`, for which the “activity, negative = inhibition” value was 5.72%. Turning to `CCN1CCN(c2sc(S(C)(=O)=O)nc2S(=O)(=O)c2ccc(Cl)cc2)CC1`, the “activity, negative = inhibition” value was 3.21%. `O=[N+]([O-])c1cccc(/C=C/c2ccccn2)c1`: the Potency is 10.7 µM (active). Take `Cc1nc(NC(=O)c2ccc(Br)o2)ccc1Br`: the Potency is 9.53 µM (active). On the same count and under the same terms, then `O=C(/C=C/Nc1ccc(F)cc1)c1cccs1`, with 0.19 µM (active). As for `COc1cc(OC)c(OC)cc1/C=C1/Cc2ccccc2C1=O`, the “activity, negative = inhibition” value is 3.06%. The same measure, in the same setting: to `CCCS(=O)(=O)c1nc(S(=O)(=O)c2ccc(C)cc2)c(N2CC(C)OC(C)C2)s1` (stereo unspecified) belongs -1.58%. `O=c1cc(/C=C/c2ccccc2)oc2ccccc12`: the Potency was 2.13 µM (active). On to `O=C(N/N=C/c1cn[nH]c1-c1ccccc1)c1ccco1`, for which the “activity, negative = inhibition” value was -26.1%.

For `O=C(Nc1cccc(/C=C/c2ccccn2)c1)c1ccc(-n2cncn2)cc1`, the Potency is 2.13 µM (active).

Consider `Cc1nn(-c2ccc3ccccc3c2)c(=O)c2ccccc12`, for which the Potency was 3.38 µM (active). Consider `Fc1ccccc1-c1nc(-c2ccc(Cl)cc2)no1`, for which the Potency is 0.478 µM (active). Take `Clc1ccc2nc(-c3ccco3)c(Cc3ccccc3)n2c1`: the Potency is 10.7 µM (active). As to `CCn1c(/C=C/c2ccccc2)nc2ccccc2c1=O`, the “activity, negative = inhibition” value was -25.2%. Same read-out and setting: then `Cc1noc(C)c1COc1ccccc1C(=O)NNC(=O)c1ccccc1F`, with -1.09%.

For `O=C(COCc1cc(-c2ccc(F)cc2)on1)Nc1cc(Cl)ccc1O`, the “activity, negative = inhibition” value is 2.84%. `Cn1c(=O)c(C(=O)NNC(=O)c2ccccc2F)c(O)c2ccccc21`: the “activity, negative = inhibition” value is -25.6%.

In the case of `N#Cc1c(NC(=O)c2ccc([N+](=O)[O-])o2)sc2c1CCC2`, the Potency is 1.69 µM (active).

Take `Cc1ccc2cccnc2c1NC(=S)NC(=O)c1ccccc1`: the Potency was 15.1 µM (active). With `COc1cc2c(cc1NC(=O)c1ccco1)CCCC2`, the Potency was 7.57 µM (active).

Turning to `c1cncc(-c2noc(-c3cccc4ccccc34)n2)c1`, the Potency is 2.39 µM (active). Consider `Cc1ccc([N+](=O)[O-])cc1NC(=S)NC(=O)c1ccco1`, for which the “activity, negative = inhibition” value was 1.78%.

For the compound `O=[N+]([O-])c1cnccc1-n1nnc2ccccc21`, the “activity, negative = inhibition” value is 4.14%. On the same count and under the same terms, to `CSc1nc(Oc2ccc(Cl)cc2)c2sccc2n1` belongs 3.01%. With `CCOC(=O)c1cnc(-c2ccccc2)nc1-c1ccccc1`, the “activity, negative = inhibition” value is -24.4%. Turning to `O=C1C(=Cc2ccccc2Cl)CCc2ccccc21`, the Potency is 0.169 µM (active). On to `O=C(Nc1nccs1)c1cc(-c2ccco2)nc2ccccc12`, for which the Potency was 6.01 µM (active). Same read-out and setting: then `Cc1n[nH]c(=S)n1/N=C/c1ccc(-c2ccccc2[N+](=O)[O-])o1`, with 9.53 µM (active); and `C/C(=N\Nc1ccccn1)c1ccc(Br)s1`, with 12 µM (active). Turning to `c1ccc(-c2noc(-c3cccc4ccccc34)n2)cc1`, the Potency was 0.953 µM (active). For the compound `COc1ccc2oc3ccccc3c(=O)c2c1`, the Potency is 8.49 µM (active). With `Fc1cccc(Nc2cc(-n3cccn3)ncn2)c1`, the Potency was 10.7 µM (active).

Values taken from PubChem BioAssay AID651597 (National Center for Advancing Translational Sciences (NCATS), 2012).
